Consider 35 compounds from PubChem BioAssay (NCI).

This is part of a sample that, as a whole, favours compounds with a hit. Of some 83,000 tested, about 20% had one in any assay.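 Negative percent growth values reflect cell death: -40 means 40% of the cells present at the start died, and -100 means all died.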 Unmarked numbers belong to inactive results. Active and inactive are the calls of the source. How the source made its calls: active means growth percent below 10; inactive means the rest.

The subject of the assay is IGROV1 ovarian. Put plainly: NCI-60 one-dose screen, 48 h (100 = growth as untreated, 0 = no growth, -100 = all killed). The note with it: 10 µM unless noted.
As for `CC[n+]1ccc2c(c1)C(=O)c1nccc3c1c-2nc1ccccc13`, the growth was 17.1%.

As to `COc1ccc(-c2csc(NC(=O)CN3CCN(c4cc5c(cc4F)c(=O)c(C(=O)O)cn5C4CC4)CC3)n2)cc1`, the growth is 38.5%.

In the case of `O=C1c2cc3c(cc2-c2c1c1cc(F)c(F)cc1c(=O)n2C[C@H](O)CO)OCO3`, the growth was 8.38% (active).

`Cn1c2ccccc2c2c3c(c4c5ccccc5n(CCCCCC#N)c4c21)C(=O)N(O)C3=O`: the growth was 27.6%.

Consider `CCOC(=O)c1c2c(n3ccc(NC(=O)CCN4CCOCC4)cc13)C(=O)c1ncccc1C2=O`, for which the growth is 31.3%.

For the compound `Oc1ccccc1N=Cc1c(O)ccc2ccccc12`, the growth is 58.9%.

As for `O=c1ccc2cc3ccccc3cc2[nH]1`, the growth was 98.2%.

On to `O=C(Nc1ccc(Oc2ccc(F)cc2)c(Cl)c1)c1cccnc1`, for which the growth is 95.4%.

On to `CCCCCCCCCc1cc(CN2CCCCC2)c(O)c(CN2CCCCC2)c1`, for which the growth is 75.9%.

For `CC/C(Cc1ccccc1)=C(\c1ccc(OCCN2CCCC2)cc1)c1ccc(OC(C)=O)cc1`, the growth is 78%.

For `C=C1CC[C@@H]2[C@](C)(COC(C)=O)[C@H](OC(C)=O)CC[C@@]2(C)[C@@H]1CC(Nc1ccc(S(=O)(=O)Nc2nc(C)cc(C)n2)cc1)C1=CCOC1=O` (stereo not given in full), the growth was 81.5%.

Turning to `COc1ccc2c(c1)C(=O)/C(=C/c1cccc(OCC(=O)Nc3nc4c(s3)CCCC4)c1)O2`, the growth was -47.4% (active).

In the case of `O=C([C@@H](COCc1ccccc1)N1C(=O)[C@@H](N2C(=O)OC[C@@H]2c2ccccc2)[C@H]1/C=C/c1ccccc1)N1CCC(CCN2CCCCC2)CC1`, the growth is 84.1%.

As to `O=c1[nH]c(-c2ccccn2)nc2sc3c(c12)CCCCC3`, the growth is 45.1%.

In the case of `NC1=CC(=O)C(=O)c2ccccc21`, the growth is 89.7%.

On to `CN1CCOCCOCCOc2ccccc2NC(=O)c2nc(cnc2N)-c2ccc(cc2)S1(=O)=O`, for which the growth is 50.8%.

For the compound `COc1ccc(S(=O)(=O)NCCCNc2nccc(-c3c(-c4cccc(N)c4)nc4sccn34)n2)cc1`, the growth is 87.1%.

In the case of `COc1ccccc1N1CCN(CCn2c(=O)c3c(c4ccccc4n3C)n(C)c2=O)CC1`, the growth is 104%.

As to `COc1cnc2c(c1)C(=O)c1c-2n(CCCBr)c(=O)c2cc([N+](=O)[O-])ccc12`, the growth was 2.21% (active).

On to `O=C(C[C@@H](C(=O)NCc1cccc(C(F)(F)F)c1)N1C(=O)[C@@H](N2C(=O)OC[C@@H]2c2ccccc2)[C@H]1/C=C/c1ccccc1)NC1CCN(Cc2ccccc2)CC1`, for which the growth is 75%.

For `CCCCCCNC(=O)Oc1ccc(/C(=C(\C)c2ccccc2)c2ccc(OCCN(CC)CC)cc2)cc1`, the growth is 59.2%.

On to `CC#CC#Cc1cccc(=O)o1`, for which the growth was 65.1%.

On to `CCCCCCCCCCCCNC(=O)[C@H]1CSC(c2ccc(OC)c(F)c2)N1` (stereo not given in full), for which the growth was -76% (active).

Regarding `O=C(CN1CCN(c2cc3c(cc2F)c(=O)c(C(=O)N/N=C/c2ccccc2)cn3C2CC2)CC1)N/N=C\c1ccccc1`, the growth is 54.4%.

For the compound `CNc1nc(C)c(-c2nc(Nc3cccc(S(N)(=O)=O)c3)ncc2F)s1`, the growth was 4.94% (active).

`CC1=CC(=O)CC(C)(C)[C@@]1(O)/C=C/[C@@H](C)O`: the growth was 107%.

Regarding `CC(=O)Nc1ccc2c(c1)c(NC(C)=O)nn2C(=O)Nc1ccc(Cc2ccccc2)cc1`, the growth is 83.2%.

As for `Cn1c2ccccc2c2c3c(c4c5ccccc5[nH]c4c21)C(=O)N(N)C3=O`, the growth is 72.7%.

`COc1cc(OC)c(/C=C/C(=O)c2c(OC)cc(OC)cc2OC)c(OC)c1`: the growth was 30.1%.

As for `CCCCCCCCCCCCCCCCCCNC(=O)[C@H]1CSC(c2ccc(OC)c(F)c2)N1` (stereo not given in full), the growth was 30.2%.

As for `O=C1c2cc3c(cc2-c2c1c1cc(Cl)c(Cl)cc1c(=O)n2C[C@H](O)CO)OCO3`, the growth was -2.45% (active).

As to `COc1cc2nc3cc([N+](=O)[O-])ccc3c(NCCCNCC(C)(C)O)c2cc1OC`, the growth was -18% (active).

Consider `CC(C)C1=C[C@@]23CC[C@@H]4[C@](C)(CCC[C@@]4(C)C(=O)OCC#CCN4CCCC4)[C@H]2C[C@@H]1[C@H]1C(=O)OC(=O)[C@H]13`, for which the growth is 81.9%.

For the compound `CN(C)c1ccc(/C=C(\C#N)c2nc3ccccc3s2)cc1`, the growth is 103%.

For the compound `COc1ccc(Cl)cc1Nc1nc(C(F)(F)F)ccc1C(=O)N/N=C/c1cccnc1`, the growth is 40.3%.
